The source of these data is PubChem BioAssay (NCI).

The panel holds about 83,000 compounds, 20% with a hit somewhere; the sample as a whole holds those more often.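 Testing used 96-well plates and a 48-hour single-concentration exposure. Example: -40 means 40% of the starting cells died.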 Values without a mark were called inactive. Active and inactive are the calls of the source. How the source made its calls: active means growth percent below 10; inactive means the rest.

Common to all, as to assay: NCI-60 one-dose screen, 48 h (100 = growth as untreated, 0 = no growth, -100 = all killed)
Holding throughout (conditions): 10 µM unless noted

The subject of experiment [1] is HCT-15 colon.
In experiment [2] the test system is HT29 colon.
Experiment [3] concerns SNB-75 CNS.
Experiment [4] deals with SNB-19 CNS.
Experiment [5] deals with U251 CNS.
The test system of experiment [6] is PC-3 prostate.
The subject of experiment [7] is SK-MEL-5 melanoma.
For experiment [8], the system named is UACC-62 melanoma.
The test system of experiment [9] is LOX IMVI melanoma.
The test system of experiment [10] is SK-MEL-28 melanoma.
The test system of experiment [11] is SK-MEL-2 melanoma.
Experiment [12] relates to EKVX NSCLC.
Experiment [13] relates to SN12C renal.
Experiment [14] concerns UO-31 renal.
Experiment [15] has as its system TK-10 renal.
For experiment [16], the system named is ACHN renal.
For experiment [17], the system named is CAKI-1 renal.
For experiment [18], the system named is A498 renal.
In experiment [19] the test system is CCRF-CEM leukemia.
Experiment [20] has as its system MOLT-4 leukemia.

Regarding `C=CCn1c(SCC(=O)Nc2ccc(C(=O)/C=C/c3cc4cc(OC)ccc4nc3Cl)cc2)nnc1-c1ccc(Br)cc1`, the growth in experiment [1] was 84.2%; in experiment [2], 73.8%; in experiment [3], 74.8%; in [4], 78.4%; in [5] it was 82.5%; in experiment [6], 68.2%. Also, the growth in experiment [7] is 82.9%; in experiment [8], 72.9%; in experiment [9], 82.6%; in [10], 99.9%; in experiment [11] it was 79.2%; in [12], 87.4%. For the same molecule, the growth was 81.5% in [13]; 65.3% in [14]; 93.5% in [15]; 92.1% in experiment [16]; 76.1% in [17]; 89.5% in [18]. Moreover, the growth in [19] is 58.5%; in [20], 68.5%.

Regarding `O=c1oc2ccccc2cc1C1=NN=C(SCc2ccccc2)SC1`, the growth in [1] was 101%; in experiment [2], 105%; in [3] it was 85.7%; in [4] it was 103%; in experiment [5], 92.2%; in experiment [6] it was 94%. The growth in experiment [7] is 100%; in experiment [8] it was 101%; in [9], 99.7%; in experiment [10] it was 109%; in experiment [11], 116%; in experiment [12], 101%. The growth is 103% in experiment [13]; 73.7% in experiment [14]; 108% in experiment [15]; 96.9% in experiment [16]; 87.4% in experiment [17]; 119% in experiment [18]. In addition, the figures for the growth in experiment [19] and in [20] were 95.3% and 97%, respectively.

For the molecule `COc1cc(/C=C/C(=O)c2cccc(Nc3nc(Nc4ccccc4)nc(Nc4ccccc4)n3)c2)cc(OC)c1OC`, the growth in experiment [1] is 49.6%; in experiment [2], 48.8%; in [3], 52.8%; in experiment [4], 93.9%; in experiment [5] it was 29.8%; in [6], 24.7%. Besides, the growth was 51% in experiment [7]; 64% in experiment [8]; 45.3% in experiment [9]; 68.9% in [10]; 53.6% in [11]; 66.1% in [12]. Further, the growth in experiment [13] was 84.2%; in [14], 35.3%; in [15], 66.3%; in experiment [16] it was 68.3%; in experiment [17], 75.5%; in [18], 68.8%. In addition, the growth was 6.56% (active) in [19] and 9.67% (active) in [20].

For `O=C1c2ccc3c4ccc5c6c(ccc(c7ccc(c2c37)C(=O)N1CCC[P+](c1ccccc1)(c1ccccc1)c1ccccc1)c64)C(=O)N(CCC[P+](c1ccccc1)(c1ccccc1)c1ccccc1)C5=O`, the growth in experiment [1] was 67.9%; in experiment [2], 26.4%; in [3], 131%; in [4], 42.4%; in experiment [5], 22.3%; in experiment [6] it was 56.1%. For the same molecule, the growth in [7] was 18.5%; in experiment [8], 54.5%; in [9], 17%; in experiment [10] it was 15.2%; in experiment [11], 98.7%; in experiment [12] it was 45.6%. Besides, the growth in [13] is 70.5%; in [14], 80.7%; in experiment [15], 141%; in experiment [16], 104%; in experiment [17], 0.659% (active); in experiment [18], 78.1%. Further, the growth is 45.9% in experiment [19] and 46.1% in [20].

For the molecule `C[C@]12C=CC(=O)C=C1CCC1C2[C@@H](O)C[C@@]2(C)C1CC[C@]2(O)C(=O)COC(=O)CCC(=O)O` (stereo not given in full), the growth was 105% in experiment [1]; 105% in experiment [2]; 120% in experiment [3]; 104% in experiment [4]; 103% in experiment [5]; 93.4% in [6]. The growth in [7] was 113%; in [8] it was 104%; in experiment [9] it was 102%; in experiment [10], 107%; in [11] it was 117%; in experiment [12], 74.2%. Besides, the growth in experiment [13] is 74.2%; in experiment [14] it was 92.2%; in [15], 116%; in experiment [16], 102%; in [17], 82.5%; in experiment [18], 89.2%. For the same molecule, the growth was 60.9% in experiment [19] and 100% in [20].

`S=C1CCSC(=S)N1CCCN1C(=S)CCSC1=S`: the growth in experiment [1] was 51.4%; in [2], 67.8%; in [3], 70%; in experiment [4], 89.7%; in experiment [5] it was 83.2%; in experiment [6], 69.1%. Also, the growth in experiment [7] was 91.5%; in [8] it was 50.4%; in experiment [9], 38.2%; in [10] it was 86.6%; in experiment [11], 96.1%; in [12] it was 101%. Further, the growth in experiment [13] is 75.6%; in [14], 45.1%; in experiment [15] it was 66%; in experiment [16], 44.4%; in [17] it was 58.9%; in experiment [18] it was 102%. Further, the growth in experiment [19] is 16.7%; in experiment [20], 30.1%.

`CCCCOC(=O)OCc1cc(=O)c(O)co1`: the growth in experiment [1] was 106%; in experiment [2] it was 101%; in experiment [3] it was 91.5%; in experiment [4] it was 99%; in experiment [5], 99.5%; in experiment [6] it was 99.6%. Moreover, the growth was 104% in experiment [7]; 99.4% in experiment [8]; 99.9% in [9]; 107% in experiment [10]; 109% in experiment [11]; 99.7% in experiment [12]. The growth was 99.2% in [13]; 92.1% in experiment [14]; 94.5% in experiment [15]; 97.7% in [16]; 93.3% in experiment [17]; 110% in [18]. The growth in experiment [19] is 109%; in experiment [20], 102%.
